Our source for the Potency and outcome values is PubChem BioAssay (Tox21).

The target in assay [1] is Peroxisome proliferator-activated receptor delta (Homo sapiens) (UniProt Q03181). In words: qHTS assay to identify small molecule agonists of the peroxisome proliferator-activated receptor delta (PPARd) signaling pathway (AID 743212; calls by dose curve; also: potency is read from the fitted curve at half-maximal effect). Put shortly: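 Read-out: beta-lactamase FRET fluorescence after 2 h room-temperature incubation with LiveBLAzer B/G substrate. Cells were HEK293H carrying a UAS-bla reporter for PPARd, treated at 37 C with DMSO-dissolved compounds.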
Sequence of Peroxisome proliferator-activated receptor delta (Homo sapiens) (Q03181 whole entry, looked up): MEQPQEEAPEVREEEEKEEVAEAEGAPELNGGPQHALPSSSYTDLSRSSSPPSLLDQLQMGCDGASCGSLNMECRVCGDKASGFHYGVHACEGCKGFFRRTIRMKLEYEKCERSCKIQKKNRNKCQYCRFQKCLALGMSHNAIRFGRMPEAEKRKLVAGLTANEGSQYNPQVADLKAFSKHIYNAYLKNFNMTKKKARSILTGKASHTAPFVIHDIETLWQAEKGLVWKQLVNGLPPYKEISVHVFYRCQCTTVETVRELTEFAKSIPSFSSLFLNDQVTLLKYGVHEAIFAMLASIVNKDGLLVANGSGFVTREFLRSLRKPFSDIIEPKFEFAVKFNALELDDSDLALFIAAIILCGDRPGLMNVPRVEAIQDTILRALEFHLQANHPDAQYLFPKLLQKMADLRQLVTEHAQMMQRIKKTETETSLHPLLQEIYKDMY
(In qHTS, concentration-response curves come from the screen itself.)

For assay [2], the target named is Bile acid receptor (Homo sapiens) (UniProt Q96RI1). Put plainly: qHTS assay to identify small molecule antagonists of the farnesoid-X-receptor (FXR) signaling pathway (AID 743217; active = well fitted inhibition curve with a large enough effect in the signal ratio in the repeat runs, not every such curve was filed as active; the % refers to the signal ratio; also: potency is read from the fitted curve at half-maximal effect). An outline of the steps: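 Antagonist mode: chenodeoxycholic acid at 50 uM final stimulates a UAS-driven beta-lactamase reporter in HEK 293T FXR-bla cells during 16 h, 37C compound exposure. Read-out is FRET substrate fluorescence after 2 h at room temperature.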
Sequence of Bile acid receptor (Homo sapiens) (Q96RI1 whole entry, looked up): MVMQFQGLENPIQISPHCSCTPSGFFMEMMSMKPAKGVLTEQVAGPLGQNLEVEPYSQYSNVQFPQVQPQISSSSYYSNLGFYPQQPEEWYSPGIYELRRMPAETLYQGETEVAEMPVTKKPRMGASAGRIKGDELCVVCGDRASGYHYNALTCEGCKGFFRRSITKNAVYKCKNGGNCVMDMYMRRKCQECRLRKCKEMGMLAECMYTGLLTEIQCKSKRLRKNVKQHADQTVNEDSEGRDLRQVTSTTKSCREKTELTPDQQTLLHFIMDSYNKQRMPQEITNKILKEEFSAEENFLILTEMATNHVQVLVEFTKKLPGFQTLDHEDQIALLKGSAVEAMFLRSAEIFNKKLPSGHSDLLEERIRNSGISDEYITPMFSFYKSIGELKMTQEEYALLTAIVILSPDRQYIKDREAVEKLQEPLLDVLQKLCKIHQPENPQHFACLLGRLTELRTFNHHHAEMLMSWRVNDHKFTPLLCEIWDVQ

Assay [3] in a line: qHTS assay to identify small molecule antagonists of the farnesoid-X-receptor (FXR) signaling pathway - cell viability counter screen (AID 743221; active = well fitted cell-killing curve with a large enough effect in the repeat runs, not every such curve was filed as active; also: nearly all actives have a fitted effect of over 50% in size). Put shortly: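 Luminescence from CellTiter-Glo measures cytotoxicity in GeneBLAzer FXR-UAS-bla HEK 293T cells. Cells were exposed to compounds with 50 uM chenodeoxycholic acid (final) for 16 h at 37 C, in wells also used for the reporter readout.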

The target of assay [4] is Vitamin D3 receptor (Homo sapiens) (UniProt P11473). In words: qHTS assay to identify small molecule antagonists of the vitamin D receptor (VDR) signaling pathway (AID 743223; active = well fitted inhibition curve with a large enough effect in the signal ratio in the repeat runs, not every such curve was filed as active; the % refers to the signal ratio). An outline of the steps:
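Antagonist mode uses 1alpha,25-dihydroxyvitamin D3 at 3 nM final as stimulus. VDR-bla cells receive compounds in DMSO, incubate 16 h at 37C, then a beta-lactamase FRET substrate for 2 h at room temperature before fluorescence measurement.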

Assay [5] is described as follows: qHTS assay to identify small molecule antagonists of the peroxisome proliferator-activated receptor delta (PPARd) signaling pathway - cell viability counter screen (AID 743213). Also: nearly all actives have a fitted effect of over 50% in size. An outline of the steps:
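CellTiter-Glo was added to PPARd-bla HEK293H wells following 17 h compound treatment in the presence of 300 nM L165041. Luminescence was recorded after 30 min at room temperature.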

In assay [6] the target is Peroxisome proliferator-activated receptor delta (Homo sapiens) (UniProt Q03181). In words: qHTS assay to identify small molecule antagonists of the peroxisome proliferator-activated receptor delta (PPARd) signaling pathway (AID 743215; active = well fitted inhibition curve with a large enough effect in the signal ratio in the repeat runs, not every such curve was filed as active; the % refers to the signal ratio;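 also: cells stimulated with agonist L165041 at 300 nM final during compound exposure; series mostly up to about 62 µM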). An outline of the steps:
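Agonist L165041 (300 nM final) added with compound to PPARd-bla HEK293H UAS-bla reporter cells; 17 h incubation at 37 C. Read-out: LiveBLAzer FRET substrate, 2 h at room temperature, fluorescence intensity.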

A short description of assay [7]: qHTS assay to identify small molecule agonists of the farnesoid-X-receptor (FXR) signaling pathway - cell viability counter screen (AID 743218). Also: nearly all actives have a fitted effect of over 45% in size. Also: potency is read from the fitted curve at half-maximal effect. An outline of the steps: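 Viability counter screen in the same wells: CellTiter-Glo luminescence, 30 min room-temperature incubation, measured after the beta-lactamase read. Cells were GeneBLAzer FXR-UAS-bla HEK 293T, compound-treated 16 h at 37C.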

Assay [8] addresses Bile acid receptor (Homo sapiens) (UniProt Q96RI1). Put plainly: qHTS assay to identify small molecule agonists of the farnesoid-X-receptor (FXR) signaling pathway (AID 743220; active = well fitted activation curve with a large enough effect in the signal ratio in the repeat runs, not every such curve was filed as active; the % refers to the signal ratio). Put shortly:
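FXR-UAS-bla HEK 293T cells carrying a UAS-driven beta-lactamase reporter were plated for 5 h at 37C/5% CO2, then exposed to DMSO-dissolved Tox21 10K compounds for 16 h at 37C. A LiveBLAzer B/G FRET substrate was loaded for 2 h at room temperature before fluorescence reading.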

Assay [9] in a line: qHTS assay to identify small molecule agonists of the peroxisome proliferator-activated receptor delta (PPARd) signaling pathway - cell viability counter screen (AID 743211). Also: nearly all actives have a fitted effect of over 55% in size. Also: potency is read from the fitted curve at half-maximal effect. An outline of the steps:
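HEK293H PPARd-bla, 3000 cells/well; 5 h preincubation 37C/5% CO2; cpd in DMSO, 17 h 37C; B/G FRET substrate 2 h RT; CellTiter-Glo 30 min RT, luminescence.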

Assay [10] concerns the target Vitamin D3 receptor (Homo sapiens) (UniProt P11473). Put plainly: qHTS assay to identify small molecule agonists of the vitamin D receptor (VDR) signaling pathway (AID 743222; calls by dose curve). An outline of the steps:
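Agonist mode, beta-lactamase reporter: fluorescence from LiveBLAzer B/G FRET substrate (2 h, room temperature) read after 16 h compound treatment at 37 C of VDR-bla cells, which were pre-incubated 4 h after seeding.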

Records with an inconclusive call do not appear. The source made the active and inactive calls. Unless noted, calls follow the shape of the dose curve; as a rule, active = well fitted curve in the direction sought with a large enough effect in the repeat runs; inconclusive = weak or mixed curves; inactive = no such curve, though single readings can be large; an effect the other way counts as inactive or inconclusive.

Sequence of Vitamin D3 receptor (Homo sapiens) (P11473 whole entry, looked up): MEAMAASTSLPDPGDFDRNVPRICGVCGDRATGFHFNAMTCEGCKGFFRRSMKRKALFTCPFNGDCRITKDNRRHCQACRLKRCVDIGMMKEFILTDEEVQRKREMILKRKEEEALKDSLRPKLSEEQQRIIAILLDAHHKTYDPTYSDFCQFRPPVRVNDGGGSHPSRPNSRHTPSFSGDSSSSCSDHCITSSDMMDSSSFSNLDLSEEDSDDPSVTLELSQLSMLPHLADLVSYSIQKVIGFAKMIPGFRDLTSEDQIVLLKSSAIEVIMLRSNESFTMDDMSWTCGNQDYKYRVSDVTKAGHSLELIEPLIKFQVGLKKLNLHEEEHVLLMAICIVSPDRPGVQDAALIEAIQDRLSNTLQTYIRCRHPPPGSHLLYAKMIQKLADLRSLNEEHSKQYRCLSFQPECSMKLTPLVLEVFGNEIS

As to `CCCc1c(OCCCOc2ccc(OCC(=O)O)cc2)ccc(C(C)=O)c1O`, the Potency in [1] was 11 nM (active). Moreover, the Potency entry in [2] and in assay [3] was “inactive” in each case. Besides, the outcome in assay [4] was inactive.

In the case of `CCCC1C(CC)=CC(CC)=CN1c1ccccc1` (stereo not given), the Potency entry in assay [1], in assay [5], in [6], in [2], in [7] and in assay [8] was “inactive” in each case. In [3], the Potency entry was “inactive”.

On to `CCCCC1C(=O)N(c2ccccc2)N(c2ccc(O)cc2)C1=O` (stereo not given), for which the Potency result in assay [5], in assay [6] and in assay [7] was “inactive” each time.

With `CC1CC(=O)NN=C1c1ccc(NCC(C)(C)NCC(O)COc2cc(Cl)ccc2C#N)cc1` (stereo not given), the Potency result in [9], in assay [2], in assay [7], in assay [8] and in assay [3] was “inactive” in each case. In addition, the molecule was classed as inactive in assay [10].

For the molecule `Nc1ccc(C(=O)OCCCOC(=O)c2ccc(N)cc2)cc1`, the Potency result in assay [5], in assay [2], in assay [7], in [8] and in [3] was “inactive” throughout. In addition, the outcome in assay [4] was inactive.

`C=CC(C)=CCC=C(C)C`: the Potency entry in assay [9] and in assay [5] was “inactive” throughout. Also, the outcome in [10] and in [4] was inactive.

Consider `CCCCCCCCCCCC[N+](C)(C)CCCS(=O)(=O)[O-]`, for which the Potency entry in assay [1], in [6], in [7] and in [3] was “inactive” throughout. For the same molecule, the molecule was classed as inactive in assay [10].

Consider `C(=C\c1ccccc1)/CN1CCN(C(c2ccccc2)c2ccccc2)CC1`, for which the Potency in assay [9] was 29.8 µM (active). For the same molecule, the Potency entry in assay [8] and in assay [3] was “inactive” in each case. Besides, the call in [10] and in [4] was inactive.

For the molecule `CC(=O)[C@H]1CC[C@H]2[C@@H]3C=CC4=CC(=O)CC[C@@]4(C)[C@@H]3CC[C@]12C`, the Potency result in assay [9], in assay [5], in assay [8] and in assay [3] was “inactive” throughout.

For the molecule `CCCCCCCC/C=C\CCCCCCCC(=O)OC(CO)CO`, the Potency result in assay [5], in assay [7] and in assay [3] was “inactive” throughout.

For `COc1cc2ncnc(Nc3ccc(F)c(Cl)c3)c2cc1OCCCN1CCOCC1`, the Potency in assay [9] is 29.8 µM (active). In addition, in assay [8], the Potency entry was “inactive”. The result in [10] and in assay [4] was inactive.

Turning to `CCCCCC=CCC=CCCCCCCCC(=O)OCC`, the Potency entry in assay [6], in assay [2], in assay [7], in [8] and in assay [3] was “inactive” in each case. In [4], the molecule was called inactive.

In the case of `CC(C)CCCCCOC(=O)CCCCC(=O)OCCCCCC(C)C`, the Potency entry in [1], in assay [5], in [6], in [7] and in assay [3] was “inactive” throughout. For the same molecule, the molecule was called inactive in assay [10] and in [4].

For the molecule `Cc1occc1C(=O)Nc1ccc(C(=O)N2CCC(F)(F)/C(=C\C(=O)N3CCC(N4CCCCC4)CC3)c3ccccc32)cc1`, the Potency entry in assay [9], in [2], in assay [8] and in assay [3] was “inactive” each time. Besides, the molecule was classed as inactive in assay [10] and in assay [4].

As for `O=C(C(=O)c1ccccc1)c1ccccc1`, the Potency entry in assay [9], in assay [5] and in assay [3] was “inactive” throughout. Further, the molecule was classed as inactive in assay [10].

Take `O=C(O)c1cccc(O)c1`: the Potency result in assay [9], in assay [2], in [7], in assay [8] and in assay [3] was “inactive” each time.

Consider `Cc1cc(C(=C2C=CC(=Nc3ccc(S(=O)(=O)O)cc3S(=O)(=O)O)C=C2)c2ccc(Nc3ccc(S(=O)(=O)O)cc3)cc2)ccc1N`, for which the Potency entry in [9], in assay [5] and in [3] was “inactive” each time. The molecule was called inactive in assay [10] and in [4].

As for `CC1C2CC(CC2C2CCCC(O)C2)C1(C)C` (stereo not given), the Potency result in [1], in assay [6] and in assay [8] was “inactive” each time. The outcome in assay [10] was inactive.

On to `CC1(C)C2=CCCC(C)(C)[C@]23CC[C@H]1C3`, for which the Potency result in assay [1], in [5], in assay [6], in assay [2], in assay [8] and in [3] was “inactive” in each case. The call in assay [10] and in assay [4] was inactive.

As for `COC(=O)Nc1nc2ccc(C(=O)c3cccs3)cc2[nH]1`, the Potency entry in [8] is “inactive”. Also, the molecule was called inactive in assay [10].

For the molecule `O=C(CCCN1CCC(O)(c2ccc(Br)cc2)CC1)c1ccc(F)cc1`, the Potency entry in assay [1], in assay [5] and in assay [6] was “inactive” each time. For the same molecule, the call in assay [10] and in assay [4] was inactive.

Regarding `Cc1cc2nc3ccc(=[N+](C)C)cc-3sc2cc1N`, the Potency entry in [1], in [5], in [6], in assay [8] and in assay [3] was “inactive” throughout. In addition, the Potency in [2] is 10.6 µM (active). For the same molecule, the call in assay [10] and in [4] was inactive.

Take `CCOC(=O)[C@@H](C)Oc1ccc(Oc2nc3ccc(Cl)cc3o2)cc1`: the Potency result in assay [9], in [5], in [8] and in assay [3] was “inactive” in each case. The molecule was called inactive in assay [10] and in assay [4].

As to `CC(=O)Oc1ccc(C(=C2CCCCC2)c2ccc(OC(C)=O)cc2)cc1`, the Potency entry in assay [1], in assay [5], in [2], in [7], in [8] and in assay [3] was “inactive” each time.

For the molecule `Cc1c(C(=O)NN2CCCCC2)nn(-c2ccc(Cl)cc2Cl)c1-c1ccc(Cl)cc1`, the values for the Potency in assay [9] and in assay [7] were 23.7 µM (active) and 33.5 µM (active), respectively. The Potency entry in assay [8] is “inactive”.

With `COc1cc2c(cc1OC)-c1cc(=Nc3c(C)cc(C)cc3C)n(C)c(=O)n1CC2`, the Potency entry in [7] and in [3] was “inactive” in each case. Further, in [4], the outcome was inactive.

Consider `O=C(Nc1ccc([N+](=O)[O-])cc1)Nc1ccc([N+](=O)[O-])cc1`, for which the Potency result in assay [6], in [2] and in [8] was “inactive” each time. In addition, the Potency in [7] was 0.75 µM (active). Moreover, the result in assay [10] and in assay [4] was inactive.

For the molecule `CC(=O)N(c1onc(C)c1C)S(=O)(=O)c1ccc(N)cc1`, the Potency result in assay [9], in assay [2], in [7], in assay [8] and in assay [3] was “inactive” each time. Moreover, the result in assay [10] was inactive.

In the case of `Cc1ccc(Nc2nccc(N(C)c3ccc4c(C)n(C)nc4c3)n2)cc1S(N)(=O)=O`, the Potency result in assay [9], in assay [7] and in assay [3] was “inactive” throughout. Besides, the result in assay [4] was inactive.

On to `CO[C@H]1C=CO[C@@]2(C)Oc3c(C)c(O)c4c(O)c(c5c(c4c3C2=O)=NC2(CCN(CC(C)C)CC2)N=5)NC(=O)/C(C)=C\C=C/[C@H](C)[C@H](O)[C@@H](C)[C@@H](O)[C@@H](C)[C@H](OC(C)=O)[C@@H]1C`, for which the Potency in [9] was 24 µM (active). In assay [8], the Potency result was “inactive”.

For the molecule `CCNC(=O)N1CCN(CCCC(c2ccc(F)cc2)c2ccc(F)cc2)CC1`, the Potency entry in assay [1], in assay [5], in assay [7] and in [3] was “inactive” each time. Moreover, the molecule was classed as inactive in assay [4].

Turning to `COc1cc2c(N3CCN(C(=O)Nc4ccc(OC(C)C)cc4)CC3)ncnc2cc1OCCCN1CCCCC1`, the Potency result in [7] and in assay [3] was “inactive” each time. In addition, in [10], the outcome was inactive.

On to `O=C(CCC1CCN(Cc2ccccc2)CC1)c1ccc2c(c1)NCCCC2`, for which the Potency result in assay [5], in assay [7] and in assay [3] was “inactive” in each case.

With `Fc1ccccc1[C@@H](F)COC1CCC(Nc2ncnc3[nH]ncc23)CC1` (stereo not given in full), the Potency result in [1], in [5], in assay [7], in assay [8] and in assay [3] was “inactive” in each case. For the same molecule, in assay [2], the Potency was 43.6 µM (active). In addition, the outcome in [10] was inactive.
